Results reported in PubChem BioAssay (NCATS).
Results filed as inconclusive are left out. For some assays here: Results with a measured potency or affinity are listed apart. Active and inactive are the calls of the source.

Key:
[1] = Ebola virus entry assay, green channel fluorescence
[2] = Ebola virus entry assay, reporter ratio channel; AC50: Channel type: primary unless noted; outcome: Channel type: primary unless noted
[3] = Ebola virus entry assay, blue channel (ratio component)
[4] = qHTS assay for measurement of the activity of small molecule inhibitors on Zika virus induced Caspase-3 activity in human iPSC derived neural progenitor cells (hNPCs) (AID 1224857); conditions: hNPCs ZIKV-induced caspase-3/7, Caspase-Glo luminescence, 6 h; series mostly up to 45.7 µM; further: nearly all actives have a fitted effect of over 65% in size
Summary of the method: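 In medium with heparin 2 ug/ml and cyclopamine 2 uM, hNPCs (350 cells/well) received compound for one hour and then Zika virus at 2 FFU/cell; caspase activity was measured by Caspase-Glo 3/7 luminescence 6 h post-infection.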

[5] = qHTS assay for measurement of the activity of small molecule inhibitors on Zika virus induced Caspase-3 activity in human astrocytoma cells (AID 1224859); conditions: SNB-19 ZIKV-induced caspase-3/7, luminescence, 6 h; series mostly up to 45.7 µM
Summary of the method: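 A cell-based luminescent caspase-3/7 assay used SNB-19 cells infected with ZIKV (2 FFU/cell) for 6 h following 1 h compound pretreatment.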

[6] = qHTS assay to identify small molecule inhibitors of chordoma cells - UCH-2 (AID 1259356); conditions: UCH-2 chordoma viability, CellTiter-Glo ATP luminescence, 48 h; series mostly up to 46.1 µM
[7] = qHTS assay to identify small molecule inhibitors of chordoma cells - UCH-1 (AID 1259355); conditions: UCH-1 chordoma viability, CellTiter-Glo, 48 h, combination; series mostly up to 46.1 µM; further: nearly all actives have a fitted effect of over 55% in size
Summary of the method: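 Luminescent ATP read-out (CellTiter-Glo, 30min at room temperature) measured viability of UCH-1 cells exposed for 48hr to test drugs at 15 concentrations, co-dosed with a five-agent combination of auranofin, camptothecin, doxorubicin, rubitecan and topotecan.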

[8] = High-throughput drug toxicity screening in the BPDCN cell line Gen2.2 (AID 1224824; call rule not given here;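 further: cells exposed to compounds for 48 h before reading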); conditions: Gen2.2 BPDCN cells; at 45.8 µM (top of the series) unless noted
Summary of the method: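 Gen2.2, 500 cells/well, phenol red-free RPMI/10% FBS/Pen-Strep; 48 h cpd, 37 °C/5% CO2; CTG lum, 15 min RT. Norm: DMSO = 100%, bortezomib 9.2 uM final = 0%.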

[9] = High-throughput drug toxicity screening in the BPDCN cell line Cal-1 (AID 1224825; call rule not given here); conditions: Cal-1 BPDCN cell viability, qHTS; at 45.8 µM (top of the series) unless noted
Summary of the method: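 Exponentially growing Cal-1 cells, 500 per well in phenol red-free RPMI with 10% FBS, were exposed to compounds for 48 h at 37 °C, 5% CO2. Viability was read by CellTiter-Glo luminescence and normalised to DMSO (100%) and 9.2 uM bortezomib (0%).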

[10] = qHTS Screen of the MIPE 4.0 Collection Against Ewings Sarcoma (RDES) (AID 1259252); conditions: RD-ES Ewing sarcoma viability, CellTiter-Glo, 48 h; series mostly up to 45.8 µM; further: nearly all actives have a fitted effect of over 35% in size
Summary of the method: (§1)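 Measured: ATP luminescence (CellTiter-Glo) 10 min after reagent addition, following 48 h drug treatment. Relative luciferase units converted to percent activity, with no-cell wells as full and DMSO wells as zero inhibition.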

[11] = qHTS Screen of the MIPE 4.0 Collection Against Ewings Sarcoma (TC71) (AID 1259253); conditions: TC71 Ewing sarcoma viability, CellTiter-Glo, 48 h; series mostly up to 45.8 µM; further: nearly all actives have a fitted effect of over 40% in size
Summary of the method: as §1

[12] = qHTS Screen of the MIPE 4.0 Collection Against Ewings Sarcoma (EW8) (AID 1259255); conditions: EW8 Ewing sarcoma viability, CellTiter-Glo, 48 h; series mostly up to 45.8 µM; further: nearly all actives have a fitted effect of over 35% in size
Summary of the method: as §1

[13] = qHTS Screen of the MIPE 4.0 Collection Against Ewings Sarcoma (TC32) (AID 1259256); conditions: TC32 Ewing sarcoma viability, CellTiter-Glo, 48 h; series mostly up to 45.8 µM; further: nearly all actives have a fitted effect of over 45% in size
Summary of the method: as §1

[14] = Ebola virus entry assay, blue channel fluorescence
[15] = Ebola virus entry reporter assay, green channel fluorescence
[16] = Ebola virus entry cell assay, ratio channel

CCCCCCCCCC(=O)O[C@H]1CC[C@H]2[C@@H]3CCC4=CC(=O)CC[C@@H]4[C@H]3CC[C@]12C
inactive: outcome [1] | outcome [2] | outcome [3] | outcome [4] | outcome [5] | outcome [6]

CN1CC[C@]23c4c5ccc(O)c4O[C@H]2[C@@H](O)CC[C@H]3[C@H]1C5
inactive: outcome [1] | outcome [2] | outcome [3] | outcome [5]

Nc1ccccc1C(=O)O
inactive: outcome [1] | outcome [2] | outcome [3] | outcome [4] | outcome [5] | outcome [7] | outcome [6]

CC(=O)OCC1=C(C(=O)O)N2C(=O)[C@@H](N)[C@H]2SC1
inactive: outcome [1] | outcome [2] | outcome [3] | outcome [5] | outcome [7] | outcome [6]

CCOP(=S)(OCC)Oc1ccc2c(C)c(Cl)c(=O)oc2c1
inactive: outcome [1] | outcome [2] | outcome [3] | outcome [7] | outcome [6]

CCN(CCO)CCn1c(Cc2ccccc2)nc2c1c(=O)n(C)c(=O)n2C
inactive: outcome [1] | outcome [2] | outcome [3] | outcome [4] | outcome [5]

O=c1[nH]oc2c1CCNC2
inactive: outcome [1] | outcome [2] | outcome [3] | outcome [4] | outcome [5] | outcome [7] | outcome [6]

NCCc1ccc(O)cc1
inactive: outcome [1] | outcome [2] | outcome [3] | outcome [4] | outcome [5] | outcome [6]

CN(C)CCc1c[nH]c2cccc(OP(=O)(O)O)c12
inactive: outcome [1] | outcome [2] | outcome [3] | outcome [5]

CC(C)c1cccc(C(C)C)c1O
123%: cell viability, % of control (lower = more cytotoxic) [8]
inactive: outcome [1] | outcome [3] | outcome [4] | outcome [5] | Potency [10] | Potency [11] | outcome [12] | Potency [13] | outcome [7] | outcome [6]
113%: viability (% of control) [9]

CN1CCC(O)(c2ccc(F)cc2)C(C(=O)c2ccc(F)cc2)C1 (stereo unspecified)
inactive: outcome [1] | outcome [2] | outcome [3] | outcome [4] | outcome [5] | outcome [7] | outcome [6]

[N-]=[N+]=CC(=O)OC[C@H](N)C(=O)O
inactive: outcome [1] | outcome [2] | outcome [3] | outcome [5] | outcome [6]

CC(C=CC1=C(C)CCCC1(C)C)=CC=CC(C)=CC(=O)O
inactive: outcome [14] | outcome [15] | outcome [16]

CC(C)c1nc(N(C)S(C)(=O)=O)nc(-c2ccc(F)cc2)c1/C=C/C(O)CC(O)CC(=O)O (stereo unspecified)
inactive: outcome [14] | outcome [15] | outcome [16]

C=CC(N)CCC(=O)O (stereo unspecified)
inactive: outcome [14] | outcome [15] | outcome [16]

CC(C)(S)[C@@H](N)C(=O)O
inactive: outcome [14] | outcome [15] | outcome [16]
